Experimental data as given in PubChem BioAssay AID1159580 (chemical genetic matrix, 2015).
Values joined by “and” are separate entries in the source; they are usually repeats but may differ in a detail not shown here. Equal entries are not always repeated. Screen size: about 5,500 compounds; about 2,000 (36%) were called active. Not shown: some 18% with an inconclusive outcome. No stated cut-off is given here; in the data, active means normalized growth mostly below about 0.91 (no sharp cut-off); inconclusive means no clear call, values can overlap the other calls; inactive means mostly above about 0.92. The list shows a part of the results.

Assay: chemical genetic growth profiling, strain panel (AID 1159580);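 further: tested at 20 µM; growth read once vehicle control cultures reached saturation at 30 °C; 1 = growth at the plate median or of vehicle wells; lower values mean less growth of the strain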
Settings: growth OD

Measured: normalized growth

NCCCNCCSP(=O)(O)O
inactive: S. cerevisiae deletion strains, locus YJR075W, strain HOC1, active compounds read low 1.01 | S. cerevisiae deletion strains, locus YKL009W, strain mrt4, active compounds read low 0.969 | S. cerevisiae deletion strains, locus YKL068W, active compounds read low 0.982 | S. cerevisiae deletion strains, locus YKL085W, strain MDH1 (second series), active compounds read low 0.985 | S. cerevisiae deletion strains, locus YKL085W, strain MDH1, active compounds read low 0.985 | S. cerevisiae deletion strains, locus YKL160W, strain elf1, active compounds read low 0.963 | S. cerevisiae deletion strains, locus YKL190W, strain CNB1, active compounds read low 0.988 | S. cerevisiae deletion strains, locus YKR001C, strain vps1, active compounds read low 0.986 | S. cerevisiae deletion strains, locus YKR026C, strain gcn3, active compounds read low 0.984 | S. cerevisiae deletion strains, locus YKR091W, strain srl3, active compounds read low 0.969 | S. cerevisiae deletion strains, locus YLL001W, strain dnm1, active compounds read low 0.954 | S. cerevisiae deletion strains, locus YLL026W, active compounds read low 0.972 | S. cerevisiae deletion strains, locus YLL041C, strain sdh2, active compounds read low 0.983 | S. cerevisiae deletion strains, locus YLR027C, strain aat2, active compounds read low 0.964 | S. cerevisiae deletion strains, locus YLR039C, strain RIC1, active compounds read low 0.974 | S. cerevisiae deletion strains, locus YLR058C, strain SHM2, active compounds read low 0.989 | S. cerevisiae deletion strains, locus YLR102C, strain apc9, active compounds read low 0.992 | S. cerevisiae deletion strains, locus YLR221C, strain rsa3, active compounds read low 0.952 | S. cerevisiae deletion strains, locus YLR258W, strain gsy2, active compounds read low 0.994 | S. cerevisiae deletion strains, locus YLR262C, strain YPT6 (second series), active compounds read low 0.96 | S. cerevisiae deletion strains, locus YLR262C, strain YPT6, active compounds read low 0.973 | S. cerevisiae deletion strains, locus YLR268W, strain sec22, active compounds read low 0.995 | S. cerevisiae deletion strains, locus YLR320W, strain mms22, active compounds read low 0.961 | S. cerevisiae deletion strains, locus YLR330W, strain CHS5, active compounds read low 0.989 | S. cerevisiae deletion strains, locus YLR342W, strain FKS1 (second series), active compounds read low 0.975 | S. cerevisiae deletion strains, locus YLR342W, strain FKS1, active compounds read low 0.979 | S. cerevisiae deletion strains, locus YLR357W, strain rsc2, active compounds read low 0.957 | S. cerevisiae deletion strains, locus YLR370C, strain arc18, active compounds read low 0.969 | S. cerevisiae deletion strains, locus YLR371W, strain rom2, active compounds read low 0.974 | S. cerevisiae deletion strains, locus YLR384C, strain iki3, active compounds read low 0.96 | S. cerevisiae deletion strains, locus YLR418C, strain cdc73, active compounds read low 1.01 | S. cerevisiae deletion strains, locus YML016C, strain PPZ1, active compounds read low 0.99 | S. cerevisiae deletion strains, locus YML032C, strain rad52, active compounds read low 0.978 | S. cerevisiae deletion strains, locus YML120C, strain ndi1, active compounds read low 0.964 | S. cerevisiae deletion strains, locus YML124C, strain tub3, active compounds read low 0.991 | S. cerevisiae deletion strains, locus YMR058W, strain fet3, active compounds read low 0.976 | S. cerevisiae deletion strains, locus YMR078C, strain ctf18, active compounds read low 0.981 | S. cerevisiae deletion strains, locus YMR125W, strain sto1, active compounds read low 0.975 | S. cerevisiae deletion strains, locus YMR129W, active compounds read low 0.99 | S. cerevisiae deletion strains, locus YMR205C, strain PFK2, active compounds read low 0.937 | S. cerevisiae deletion strains, locus YMR223W, strain ubp8, active compounds read low 0.973 | S. cerevisiae deletion strains, locus YMR231W, strain pep5, active compounds read low 0.978 | S. cerevisiae deletion strains, locus YMR263W, strain SAP30, active compounds read low 0.997 and 0.98 | S. cerevisiae deletion strains, locus YMR307W, strain GAS1, active compounds read low 0.974 | S. cerevisiae deletion strains, locus YNL067W, strain RPL9B, active compounds read low 0.984 | S. cerevisiae deletion strains, locus YNL071W, strain lat1, active compounds read low 0.983 | S. cerevisiae deletion strains, locus YNL128W, strain TEP1, active compounds read low 1.01 and 1 | S. cerevisiae deletion strains, locus YNL153C, strain GIM3, active compounds read low 1.01 and 0.993 | S. cerevisiae deletion strains, locus YNL175C, strain NOP13, active compounds read low 1.01 | S. cerevisiae deletion strains, locus YNL197C, strain WHI3, active compounds read low 1 | S. cerevisiae deletion strains, locus YNL209W, strain ssb2, active compounds read low 0.981 | S. cerevisiae deletion strains, locus YNL224C, strain SQS1, active compounds read low 0.988 | S. cerevisiae deletion strains, locus YNL233W, strain BNI4, active compounds read low 0.997 | S. cerevisiae deletion strains, locus YNL248C, strain rpa49, active compounds read low 0.977 | S. cerevisiae deletion strains, locus YNL250W, strain rad50, active compounds read low 0.981 | S. cerevisiae deletion strains, locus YNL271C, strain bni1, active compounds read low 0.994 | S. cerevisiae deletion strains, locus YNL298W, strain CLA4, active compounds read low 0.988 | S. cerevisiae deletion strains, locus YNL307C, strain MCK1, active compounds read low 0.989 | S. cerevisiae deletion strains, locus YNL322C, strain KRE1 (second series), active compounds read low 0.956 | S. cerevisiae deletion strains, locus YNL322C, strain KRE1, active compounds read low 1 | S. cerevisiae deletion strains, locus YNR049C, strain mso1, active compounds read low 0.963 | S. cerevisiae deletion strains, locus YNR052C, strain pop2, active compounds read low 0.986 | S. cerevisiae deletion strains, locus YOL006C, strain TOP1, active compounds read low 1.02 | S. cerevisiae deletion strains, locus YOL012C, strain htz1 0.741 | S. cerevisiae deletion strains, locus YOL147C, strain pex11, active compounds read low 0.988 | S. cerevisiae deletion strains, locus YOR001W, strain rrp6, active compounds read low 1.02 | S. cerevisiae deletion strains, locus YOR061W, strain CKA2, active compounds read low 1 | S. cerevisiae deletion strains, locus YOR069W, strain VPS5, active compounds read low 0.995 | S. cerevisiae deletion strains, locus YOR070C, strain gyp1, active compounds read low 0.982 | S. cerevisiae deletion strains, locus YOR080W, strain dia2, active compounds read low 0.968 | S. cerevisiae deletion strains, locus YOR083W, strain WHI5 (second series), active compounds read low 1.01 | S. cerevisiae deletion strains, locus YOR083W, strain WHI5, active compounds read low 0.96 | S. cerevisiae deletion strains, locus YOR106W, strain vam3, active compounds read low 0.931 | S. cerevisiae deletion strains, locus YOR136W, strain idh2, active compounds read low 0.992 | S. cerevisiae deletion strains, locus YOR144C, strain elg1, active compounds read low 0.982 | S. cerevisiae deletion strains, locus YOR184W, strain ser1, active compounds read low 0.962 | S. cerevisiae deletion strains, locus YOR265W, strain rbl2, active compounds read low 0.984 | S. cerevisiae deletion strains, locus YOR270C, strain vph1, active compounds read low 0.924 | S. cerevisiae deletion strains, locus YOR290C, strain snf2, active compounds read low 0.965 | S. cerevisiae deletion strains, locus YOR316C, strain cot1, active compounds read low 0.977 | S. cerevisiae deletion strains, locus YPL051W, strain arl3, active compounds read low 0.987 | S. cerevisiae deletion strains, locus YPL055C, strain LGE1, active compounds read low 1.02 and 0.958 | S. cerevisiae deletion strains, locus YPL078C, strain atp4, active compounds read low 0.971 | S. cerevisiae deletion strains, locus YPL106C, strain sse1, active compounds read low 0.954 | S. cerevisiae deletion strains, locus YPL240C, strain hsp82, active compounds read low 0.993 | S. cerevisiae deletion strains, locus YPL241C, strain CIN2, active compounds read low 0.998 and 0.991 | S. cerevisiae deletion strains, locus YPR119W, strain clb2, active compounds read low 0.995 | S. cerevisiae deletion strains, locus YPR141C, strain kar3, active compounds read low 0.976 | S. cerevisiae deletion strains, locus YPR163C, strain tif3, active compounds read low 0.986 | S. cerevisiae deletion strains, locus YPR167C, strain met16, active compounds read low 0.995 | S. cerevisiae deletion strains, strain wtn01, active compounds read low 0.99 | S. cerevisiae strains, strain wild type, active compounds read low 0.977
